# From PubChem
# This is a sample that favours compounds with a hit; in the whole collection about 2.4% have one here.
# D2 ag-1 – activates the human D2 dopamine receptor | DiscoveRx PathHunter D2 beta-arrestin, luminescence, 90 min; 100% = 57 uM dopamine signal | P14416 | activation, % (no concentration beside the values) | 360,000 compounds, 0.084% hits; in the data active = activation above about 40%
# Target sequence (P14416 whole entry, looked up): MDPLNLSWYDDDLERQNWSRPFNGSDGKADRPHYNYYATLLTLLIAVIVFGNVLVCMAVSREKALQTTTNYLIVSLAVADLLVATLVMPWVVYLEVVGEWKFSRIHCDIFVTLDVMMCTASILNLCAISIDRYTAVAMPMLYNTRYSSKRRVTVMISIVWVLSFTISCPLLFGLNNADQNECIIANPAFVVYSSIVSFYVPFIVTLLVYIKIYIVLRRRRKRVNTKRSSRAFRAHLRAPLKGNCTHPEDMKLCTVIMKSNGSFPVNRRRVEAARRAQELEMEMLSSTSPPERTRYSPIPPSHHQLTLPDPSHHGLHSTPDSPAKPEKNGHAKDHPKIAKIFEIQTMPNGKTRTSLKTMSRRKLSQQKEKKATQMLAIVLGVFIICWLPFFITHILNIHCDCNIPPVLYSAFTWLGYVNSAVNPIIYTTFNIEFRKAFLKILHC
#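 Agonist mode: compounds alone added to overnight-plated D2 PathHunter cells for 90 min at 37 C, with 57 uM final dopamine (EC100) defining full response. Beta-arrestin recruitment detected by chemiluminescent reagent, read after 1 h at ambient temperature.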
# D2 antagonist – antagonists of human D2 dopamine receptor. P14416. AID 485344. HEK293 TREx D2 cells, calcium flux, dopamine EC80. 340,000 compounds, 2% hits. inhibition, % at 10 µM; in the data active = inhibition above about 30%; inactive = below that, where a call was filed; also: 0% is about no effect
#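 Tetracycline-induced HEK293 T-REx cells expressing D2 force-coupled to calcium signalling were dye-loaded, exposed to compound for 180 s, then challenged with an EC80 of dopamine; calcium flux was followed kinetically for a further 180 s.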
# D2 ag-2 – agonists of human D2 dopamine receptor; 340,000 compounds, 0.53% hits; activation, % at 2 µM; P14416; HEK293 T-REx D2 cells, calcium flux agonist mode;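 active = activation over 3 SD above normal in the single-dose calcium agonist read, cut at about 30% in these data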; also: 0% is about no effect
#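 Agonism is scored from calcium flux in a force-coupled, inducible HEK293 cell line expressing D2, read kinetically for 180 s after compound addition against dopamine controls.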
# D2 PAM-1 – D2 dopamine receptor (human) potentiation; HEK293 T-REx D2, calcium flux, EC20 dopamine potentiation; AID 485347; 340,000 compounds, 0.34% hits; potentiation, % at 10 µM;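 active = potentiation over 3 SD above the plate norm, cut at about 30% in these data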; also: 0% is about no effect
#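 Using a no-wash calcium dye in inducible, force-coupled HEK293 Trex cells expressing D2, we tracked fluorescence each second for 180 s after compound, then for 180 s after EC20 dopamine to detect augmented signalling.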
# D2 PAM-2 – positive allosteric modulators of human D2 dopamine receptor. P14416. DiscoveRx D2 beta-arrestin cells, luminescence, 90 min; 100% = 57 uM dopamine signal. potentiation, % (no concentration beside the values). 360,000 compounds, 0.23% hits. AID 624464; in the data active = potentiation above about 50%
#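 D2 cells co-treated with compound plus 50 nM dopamine (EC20) for 90 min at 37 deg C to detect potentiation. Beta-arrestin recruitment was read as enzyme-fragment luminescence after 1 h at ambient temperature. Full response was set by 57 uM dopamine.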
# The depositor's hits bear a star; ? = inconclusive; . = no result shown.
SMILES,D2 ag-1,D2 antagonist,D2 ag-2,D2 PAM-1,D2 PAM-2
Cc1c(Cl)cccc1NC(=S)N1CCN(Cc2ccccc2)CC1,-1.7,-0.2,-0.3,7.5,-20.9
Cc1cc(=O)n2c(C(=O)Nc3ccc(Br)cc3)c(C(=O)Nc3ccccc3)sc2n1,.,.,0.7,2.4,.
O=c1c(N2CCN(c3cccc(Cl)c3)CC2)csc2ccccc12,.,.,1.5,-24.0,.
Cc1nn(-c2ccccc2)c(Cl)c1/C=N/N1CCN(c2ccccn2)CC1,-1.2,2.8,-0.8,-11.3,-5.8
CN(CCCCOc1ccc(F)cc1)Cc1ccccc1,-2.0,33.3*,-0.7,-24.7,-3.1
COC(=O)COc1ccc2oc(=O)cc(-c3cc4cccc(OC)c4o3)c2c1,-0.3,46.0*,0.1,0.6,3.6
N#C/C(=C/c1ccc(N2CCCCC2)o1)C(=O)Nc1ccc2ccccc2c1,-9.1,47.0*,105.5*,-14.8,-17.2
O=C(CSc1ncc2c(n1)-c1ccccc1N(Cc1ccc(F)cc1)S2(=O)=O)c1ccc(Cl)cc1,.,.,0.8,-3.5,.
Cc1ccn2c(Nc3c(C)cccc3C)c(-c3ccc(Cl)s3)nc2c1,.,.,3.4,0.3,.
CCn1cnc2c1c(=O)n(Cc1csc(-c3ccccc3)n1)c(=O)n2Cc1ccccc1,-0.3,4.3,1.0,7.0,-0.9
Cc1ccc(S(=O)(=O)NCC(Nc2cccc(Cl)c2)c2ccccc2)cc1 (centres undefined),.,.,0.8,4.4,.
Cc1cccc(N(C)c2nc3ccccc3c3nnc(C)n23)c1,.,.,-0.4,5.7,.
CCc1c(C)nc2nncn2c1Nc1cccc(C)c1,.,.,0.6,6.2,.
COc1cc(NC(=O)Cn2nc(C(F)(F)F)c3c2CCC3)cc(OC)c1OC,.,.,-0.1,10.6,.
Cc1cc(Nc2ccc(F)cc2)n2c(nc3ccccc32)c1C#N,.,.,2.3,12.4,.
O=S(=O)(c1ccc2c(c1)CCN2)N1CCCCCC1,.,.,-0.2,-13.2,.
COc1ccc(NC(=O)c2ccc(-n3cncn3)c([N+](=O)[O-])c2)cc1OC,3.4,35.3*,-0.8,-2.0,12.8
CCOc1cccc(N2C(=O)CC(NNC(=O)c3ccc(Br)o3)C2=O)c1 (centres undefined),-2.0,38.1*,-0.6,10.4,-5.5
O=C1Nc2cc(C(=O)N3CCOCC3)ccc2S/C1=C\c1ccccc1,-4.2,47.4*,0.8,13.3,-10.3
COc1cc2cnc(-c3ccccc3)c(-c3cccc(C(F)(F)F)c3)c2cc1OC,?,-2.0,-0.6,1.3,161.6*
CCn1nc(-c2ccccc2)c(-c2ccccc2)c(C(=O)Nc2ccccc2C(N)=O)c1=O,.,.,-0.8,2.0,.
O=C(CCCC(=O)OCC(=O)c1ccc(F)cc1)Nc1cc(C(F)(F)F)ccc1Cl,-4.0,46.9*,0.6,-20.1,0.0
COc1ccc(-n2c(/C=C/c3cccc4ccccc34)nc3ccccc3c2=O)cc1Cl,.,.,0.0,-13.5,.
O=C(COc1ccc(Cl)cc1Cl)NC(=O)N1CCCCC1,0.6,32.2*,-1.8,-23.1,-14.7
COc1ccc(S(=O)(=O)NCCc2sc(-c3cccnc3)nc2C)cc1,.,.,-1.2,5.9,.
SMILES,D2 ag-1,D2 antagonist,D2 ag-2,D2 PAM-1,D2 PAM-2
COc1ccccc1-c1nnc(C2CCN(S(=O)(=O)c3ccccc3)CC2)o1,.,.,0.1,-0.9,.
CCCCN(C)C(=O)c1nc2ccccn2c1CN1CCN(c2cnccn2)CC1,-1.2,-11.4,0.2,-4.1,-3.3
C=CCn1c(N)c(-c2nc3ccccc3n2C)sc1=S,-0.8,-13.8,0.8,30.6*,-9.3
O=C(OCC(=O)N1CCCCC1)c1c[nH]c2ccccc12,-1.2,-14.6,0.6,68.5*,8.8
CC(=O)N1CCCc2cc(S(=O)(=O)NCc3ccc(OC(C)C)cc3)ccc21,.,.,1.0,4.5,.
O=C(O)c1cccc(CN2C(=O)c3ccccc3C2=O)c1,-3.5,-17.4,0.2,1.8,-3.9
O=C(CCCSc1nnc(Nc2ccccc2F)s1)N1CCOCC1,0.7,39.3*,1.0,-4.0,-36.1
Cc1ccc(-c2cc3ncc4c(n3n2)-c2cc(Cl)ccc2OC4)cc1,.,.,-0.1,-10.6,.
COc1ccc(CN(C)C(=O)C2CSC3(C)CCC(=O)N23)cc1 (centres undefined),-2.4,7.6,0.3,-2.0,9.7
C#CCN(C)Cc1ccccc1,4.0,31.9*,-1.6,6.8,-8.9
CCOC(=O)c1ccc(OCC2c3cc(OC)c(OC)cc3CCN2C(=O)Cc2ccc(F)cc2)cc1 (centres undefined),.,.,-0.7,-2.0,.
Cc1oc2c(c1C(=O)c1ccc(Cl)cc1)C(=O)C(=O)c1ccccc1-2,14.7,0.8,-0.1,3.0,108.5*
Cc1nn(C(=O)c2cccc(F)c2)c(C)c1S(=O)(=O)N1CCCCCC1,.,.,-0.2,13.0,.
Cc1ccc(NC(=O)C(C)N2CCCC2)cc1Cl (centres undefined),0.8,33.1*,0.2,-19.0,-6.5
CC(C)c1ccc(S(=O)(=O)c2cnc(SCC(=O)Nc3cccc(C(F)(F)F)c3)nc2N)cc1,.,.,-0.8,-4.5,.
COCCn1c(-c2ccc(NC(C)=O)cc2)nc2c1c(=O)[nH]c(=O)n2CC(C)C,-1.5,30.5*,0.4,0.3,-2.7
COc1ccc(CNc2nc(=S)[nH]c3cc(OC)c(OC)cc23)cc1,1.2,34.0*,0.3,-9.9,-10.4
COc1cc(C(=O)NCc2ccc(OCCN(C)C)cc2)cc(OC)c1OC,-4.2,72.2*,-0.2,-21.3,-37.8
CC(=O)c1ccc(S(=O)(=O)NCCC(=O)OCC(=O)NCCc2ccccc2)cc1,-3.2,-7.0,0.0,-7.1,-4.1
Cc1c(Cl)cccc1NC(=O)CSc1nc(=O)n(Cc2cccnc2)c2c1CCC2,.,.,-1.0,-6.0,.
Cc1cc(Nc2cccc([N+](=O)[O-])c2)n2c(nc3ccccc32)c1C#N,-0.6,34.9*,3.5,8.2,15.7
OC(COc1cccc2ccccc12)CN1CCN(c2ccc(Cl)cc2)CC1 (centres undefined),3.5,7.7,7.6,-12.1,-12.0
COc1ccc2c(c1)NC(c1cccnc1)=NC(c1ccc(F)cc1)=N2,.,.,-0.9,-0.2,.
COc1ccc(Cl)cc1NC(=O)Cn1c2ncccc2c(=O)n1-c1ccc(C)c(C)c1,.,.,.,-2.8,.
COc1cc(/C=C2\SC(=S)N(C(C(=O)O)c3ccccc3)C2=O)ccc1O (centres undefined),-9.8,1.3,32.5*,0.5,-20.3
SMILES,D2 ag-1,D2 antagonist,D2 ag-2,D2 PAM-1,D2 PAM-2
CN1C(=O)/C(=C\c2ccc(OC(=O)c3ccco3)cc2)SC1=S,-4.5,48.1*,1.3,10.1,-7.5
CCOc1ccc(NCc2cccn2-c2nnc(N3CCC(C(=O)NCCc4ccc(OC)c(OC)c4)CC3)s2)cc1,.,.,1.0,2.2,.
O=C(Nc1cccc(CNCCc2c[nH]c3ccccc23)c1)c1ccccc1Cl,-4.4,72.4*,21.6,-33.9,-24.4
Cc1ccc(C(=O)CCNc2ccccc2)o1,-4.6,32.5*,-0.2,-6.6,28.7
Cc1[nH]c2ccccc2c1C(=O)CN1CCN(C2CCCCC2)CC1,.,58.2*,-0.5,-42.6,.
Cc1cc(C)cc(NS(=O)(=O)c2ccc3c(c2)NC(=O)C(C)S3)c1 (centres undefined),.,.,1.2,2.8,.
